Source: PubChem BioAssay AID504607 (Sanford-Burnham Center for Chemical Genomics, 2011)
Out of some 6,200 compounds screened, about 4,800 (77%) were called active.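 How the source made its calls: active means mean inhibition at 8 µM reaching about 37%, which flags the compound as non-specific (limit read from the data); inactive means the rest.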 The set was probably picked from earlier hits. Only a sample is shown.

assay: luminescence decrease from intact luciferase reporter – cell-based, single concentration, SaOS-2, counter-screen for Mdm2/MdmX interaction inhibitor project, confirmation (AID 504607); details: SaOS-2 full-length luciferase counterscreen, at 8 µM, stronger effect = higher value;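 further: p53-null SaOS-2 cells with luciferase driven by a doxycycline-inducible promoter; compound on cells about two nights before reading with doxycycline added after day one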

Compound	inhibition
CCOc1ccc(-c2cc(C)[n+](CCN(CC)CC)c(-c3ccc(OCC)cc3)c2)cc1	22.3% (inactive)
CNC(=O)O/N=C(\N)Cc1csc2ccc(Cl)cc12	126% (active)
O=Cc1cn(Cc2ccc(F)cc2Cl)c2ccccc12	35.1% (inactive)
Cc1cc2ccccn2c1C(C[N+](=O)[O-])c1c(F)cccc1Cl (centres undefined)	29.6% (inactive)
O=C1NC(=O)N(CCc2ccc(F)cc2)C(=O)/C1=C/C=C/c1ccccc1	83.8% (active)
O=C1C2(Cl)C3(Cl)C4(Cl)C(Cl)(Cl)C5(Cl)C3(Cl)C1(Cl)C5(Cl)C24Cl (centres undefined)	46.6% (active)
COC(=O)C1=C(c2ccc(F)cc2OCc2ccccc2)C[C@@H]2CC[C@H]1N2C(=O)NCc1ccc2[nH]ccc2c1	94.7% (active)
CCCCCCCCCCCCn1ccc(=N)cc1	52.1% (active)
CNC(=O)O/N=C(\N)Cc1csc2ccccc12	81.2% (active)
